Experimental findings from ChEMBL document CHEMBL1961873, “Compounds: GSK PKIS; Assays: Nanosyn kinase panel” (2012) are described below.

Assay [1] has as its target T1, Serine/threonine-protein kinase Nek9 (Homo sapiens) (UniProt Q8TD19).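 Further: each value is a mean percent inhibition of NEK9.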
T1 sequence (whole entry): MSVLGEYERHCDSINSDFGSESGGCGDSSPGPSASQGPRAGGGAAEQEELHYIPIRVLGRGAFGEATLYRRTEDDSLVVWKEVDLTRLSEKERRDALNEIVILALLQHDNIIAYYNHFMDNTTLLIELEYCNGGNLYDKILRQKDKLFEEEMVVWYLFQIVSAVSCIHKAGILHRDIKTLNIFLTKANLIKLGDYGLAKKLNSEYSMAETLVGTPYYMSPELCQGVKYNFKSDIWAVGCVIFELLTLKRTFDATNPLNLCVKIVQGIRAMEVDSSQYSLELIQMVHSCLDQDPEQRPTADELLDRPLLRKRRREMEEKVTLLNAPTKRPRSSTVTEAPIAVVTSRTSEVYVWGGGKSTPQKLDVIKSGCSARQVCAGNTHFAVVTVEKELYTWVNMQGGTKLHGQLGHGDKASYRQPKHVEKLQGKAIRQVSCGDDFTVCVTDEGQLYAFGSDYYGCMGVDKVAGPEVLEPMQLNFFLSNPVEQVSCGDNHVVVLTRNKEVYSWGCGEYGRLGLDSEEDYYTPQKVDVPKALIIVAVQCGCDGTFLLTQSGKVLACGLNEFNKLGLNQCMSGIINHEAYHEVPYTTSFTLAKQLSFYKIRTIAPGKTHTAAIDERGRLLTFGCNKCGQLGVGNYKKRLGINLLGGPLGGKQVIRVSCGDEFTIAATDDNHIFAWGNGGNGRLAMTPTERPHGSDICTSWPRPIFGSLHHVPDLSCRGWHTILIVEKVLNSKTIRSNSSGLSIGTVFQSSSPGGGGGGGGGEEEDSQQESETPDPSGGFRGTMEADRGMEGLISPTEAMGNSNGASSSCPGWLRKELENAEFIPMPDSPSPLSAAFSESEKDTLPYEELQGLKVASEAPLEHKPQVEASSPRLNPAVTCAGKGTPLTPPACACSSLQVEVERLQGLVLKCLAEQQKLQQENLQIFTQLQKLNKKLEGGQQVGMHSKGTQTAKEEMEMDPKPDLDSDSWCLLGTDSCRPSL
The following applies: at 1 µM.

For assay [2], the target named is Serine/threonine-protein kinase PLK1 (Homo sapiens) (UniProt P53350). The following applies: at 0.1 µM.
Assay [3] has the same target. The following applies: at 1 µM.
In assay [4] the target is T2, Dual specificity protein kinase TTK (Homo sapiens) (UniProt P33981).
T2 sequence (whole entry): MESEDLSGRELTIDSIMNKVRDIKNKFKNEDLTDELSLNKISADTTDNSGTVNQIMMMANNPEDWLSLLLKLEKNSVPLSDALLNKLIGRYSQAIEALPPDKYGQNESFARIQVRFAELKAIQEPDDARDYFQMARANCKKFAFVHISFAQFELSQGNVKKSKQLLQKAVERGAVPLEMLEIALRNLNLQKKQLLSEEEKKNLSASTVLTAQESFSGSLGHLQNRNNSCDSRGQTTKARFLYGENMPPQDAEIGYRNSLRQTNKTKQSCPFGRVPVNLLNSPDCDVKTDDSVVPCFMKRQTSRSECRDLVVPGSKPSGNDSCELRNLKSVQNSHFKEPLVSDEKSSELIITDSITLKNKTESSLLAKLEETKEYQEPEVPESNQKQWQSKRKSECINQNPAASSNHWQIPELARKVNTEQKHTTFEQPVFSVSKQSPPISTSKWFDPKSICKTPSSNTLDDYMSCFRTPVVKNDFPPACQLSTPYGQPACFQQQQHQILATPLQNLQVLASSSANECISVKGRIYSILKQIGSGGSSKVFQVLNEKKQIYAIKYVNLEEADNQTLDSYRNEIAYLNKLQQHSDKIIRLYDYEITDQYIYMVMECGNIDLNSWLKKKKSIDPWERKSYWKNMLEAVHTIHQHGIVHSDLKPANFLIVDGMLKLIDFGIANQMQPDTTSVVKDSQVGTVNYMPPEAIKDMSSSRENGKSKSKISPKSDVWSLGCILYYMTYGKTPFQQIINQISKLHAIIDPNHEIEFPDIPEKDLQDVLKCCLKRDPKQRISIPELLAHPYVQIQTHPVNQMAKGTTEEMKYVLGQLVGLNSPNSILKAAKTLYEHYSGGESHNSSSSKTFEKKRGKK
The following applies: at 0.1 µM.

Assay [5] has as its system T3, Receptor-type tyrosine-protein kinase FLT3 (Homo sapiens), P36888 [D835Y].
T3 sequence (whole entry): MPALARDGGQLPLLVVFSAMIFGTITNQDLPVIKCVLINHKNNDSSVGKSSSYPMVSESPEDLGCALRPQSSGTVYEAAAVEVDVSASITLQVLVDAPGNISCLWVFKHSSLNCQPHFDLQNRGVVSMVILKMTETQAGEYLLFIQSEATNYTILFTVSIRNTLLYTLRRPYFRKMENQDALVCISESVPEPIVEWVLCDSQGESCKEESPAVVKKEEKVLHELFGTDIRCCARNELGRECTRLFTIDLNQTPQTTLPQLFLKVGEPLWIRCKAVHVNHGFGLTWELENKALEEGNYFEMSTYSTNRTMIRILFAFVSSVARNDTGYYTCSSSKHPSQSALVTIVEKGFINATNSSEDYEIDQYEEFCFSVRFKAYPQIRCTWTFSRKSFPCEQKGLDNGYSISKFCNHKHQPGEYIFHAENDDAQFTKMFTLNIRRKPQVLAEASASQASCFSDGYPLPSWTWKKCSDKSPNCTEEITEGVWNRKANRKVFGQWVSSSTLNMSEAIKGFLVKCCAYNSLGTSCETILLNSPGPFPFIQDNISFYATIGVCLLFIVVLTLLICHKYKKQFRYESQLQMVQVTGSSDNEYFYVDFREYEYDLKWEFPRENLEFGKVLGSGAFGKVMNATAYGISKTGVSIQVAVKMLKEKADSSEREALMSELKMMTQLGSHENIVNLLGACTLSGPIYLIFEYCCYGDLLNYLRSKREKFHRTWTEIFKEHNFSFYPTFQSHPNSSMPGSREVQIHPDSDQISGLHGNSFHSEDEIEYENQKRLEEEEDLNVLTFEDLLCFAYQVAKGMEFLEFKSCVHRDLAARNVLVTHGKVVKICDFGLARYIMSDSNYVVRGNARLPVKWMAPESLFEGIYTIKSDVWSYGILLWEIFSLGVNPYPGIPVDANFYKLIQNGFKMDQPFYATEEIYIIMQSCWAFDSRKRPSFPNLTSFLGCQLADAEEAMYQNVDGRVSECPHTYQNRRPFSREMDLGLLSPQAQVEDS
The following applies: at 1 µM.

Assay [6] addresses Vascular endothelial growth factor receptor 3 (Homo sapiens) (UniProt P35916). The following applies: at 0.1 µM.
The target is the same in assay [7]. Conditions: at 1 µM.
The target in assay [8] is Macrophage colony-stimulating factor 1 receptor (Homo sapiens) (UniProt P07333). The following applies: at 0.1 µM.
For assay [9] the target is unchanged. Conditions: at 1 µM.
Assay [10] concerns the target Tyrosine-protein kinase Fyn (Homo sapiens) (UniProt P06241). The following applies: at 0.1 µM.
Assay [11] shares this target. Conditions: at 1 µM.
In assay [12] the target is Tyrosine-protein kinase HCK (Homo sapiens) (UniProt P08631). Conditions: at 0.1 µM.
The target is the same in assay [13]. Conditions: at 1 µM.
Assay [14] deals with Insulin-like growth factor 1 receptor (Homo sapiens) (UniProt P08069). The following applies: at 0.1 µM.
For assay [15] the target is unchanged. The following applies: at 1 µM.
Assay [16] deals with Insulin receptor (Homo sapiens) (UniProt P06213). Conditions: at 0.1 µM.
Assay [17] has the same target. The following applies: at 1 µM.
Assay [18] concerns the target Insulin receptor-related protein (Homo sapiens) (UniProt P14616). Conditions: at 0.1 µM.
The target is the same in assay [19]. Conditions: at 1 µM.
Assay [20] has as its target T4, Tyrosine-protein kinase ITK/TSK (Homo sapiens) (UniProt Q08881).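 Further: mean percent inhibition of ITK from the GSK PKIS screen.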
T4 sequence (whole entry): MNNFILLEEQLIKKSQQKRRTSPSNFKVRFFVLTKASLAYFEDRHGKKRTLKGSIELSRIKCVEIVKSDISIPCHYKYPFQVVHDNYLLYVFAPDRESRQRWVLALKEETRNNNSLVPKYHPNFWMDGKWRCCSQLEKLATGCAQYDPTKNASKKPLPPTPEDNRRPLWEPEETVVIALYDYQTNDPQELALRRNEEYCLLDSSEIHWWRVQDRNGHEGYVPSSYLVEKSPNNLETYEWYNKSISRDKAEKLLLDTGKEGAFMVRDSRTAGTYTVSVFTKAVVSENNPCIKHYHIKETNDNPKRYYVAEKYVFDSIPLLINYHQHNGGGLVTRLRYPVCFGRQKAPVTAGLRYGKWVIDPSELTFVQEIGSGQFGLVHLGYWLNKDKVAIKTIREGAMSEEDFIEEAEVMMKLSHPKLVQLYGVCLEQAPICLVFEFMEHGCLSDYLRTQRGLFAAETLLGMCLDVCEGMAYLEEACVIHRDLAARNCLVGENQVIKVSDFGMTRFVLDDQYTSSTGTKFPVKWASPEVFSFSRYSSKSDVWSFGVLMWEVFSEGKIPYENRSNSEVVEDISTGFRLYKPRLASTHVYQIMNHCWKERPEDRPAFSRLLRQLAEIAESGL
Conditions: at 0.1 µM.

Structures are written as SMILES.

Chain of Tyrosine-protein kinase Fyn (Homo sapiens) (P06241 2-537 limits assumed): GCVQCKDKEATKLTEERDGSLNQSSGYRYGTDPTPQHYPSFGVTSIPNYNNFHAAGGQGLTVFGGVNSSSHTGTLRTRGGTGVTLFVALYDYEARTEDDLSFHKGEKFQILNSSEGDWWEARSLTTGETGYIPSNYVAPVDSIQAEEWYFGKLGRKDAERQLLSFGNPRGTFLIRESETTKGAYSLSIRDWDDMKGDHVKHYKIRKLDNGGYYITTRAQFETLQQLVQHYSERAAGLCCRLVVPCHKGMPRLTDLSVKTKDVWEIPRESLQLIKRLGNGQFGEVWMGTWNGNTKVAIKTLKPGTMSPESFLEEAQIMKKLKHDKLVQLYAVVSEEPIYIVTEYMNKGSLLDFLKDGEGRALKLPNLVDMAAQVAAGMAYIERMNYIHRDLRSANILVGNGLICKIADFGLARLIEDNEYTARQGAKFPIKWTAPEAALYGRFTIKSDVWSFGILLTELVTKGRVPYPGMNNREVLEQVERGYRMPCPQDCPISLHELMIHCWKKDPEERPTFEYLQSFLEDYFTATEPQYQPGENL
Chain of Insulin receptor (Homo sapiens) (P06213 28-758 limits assumed): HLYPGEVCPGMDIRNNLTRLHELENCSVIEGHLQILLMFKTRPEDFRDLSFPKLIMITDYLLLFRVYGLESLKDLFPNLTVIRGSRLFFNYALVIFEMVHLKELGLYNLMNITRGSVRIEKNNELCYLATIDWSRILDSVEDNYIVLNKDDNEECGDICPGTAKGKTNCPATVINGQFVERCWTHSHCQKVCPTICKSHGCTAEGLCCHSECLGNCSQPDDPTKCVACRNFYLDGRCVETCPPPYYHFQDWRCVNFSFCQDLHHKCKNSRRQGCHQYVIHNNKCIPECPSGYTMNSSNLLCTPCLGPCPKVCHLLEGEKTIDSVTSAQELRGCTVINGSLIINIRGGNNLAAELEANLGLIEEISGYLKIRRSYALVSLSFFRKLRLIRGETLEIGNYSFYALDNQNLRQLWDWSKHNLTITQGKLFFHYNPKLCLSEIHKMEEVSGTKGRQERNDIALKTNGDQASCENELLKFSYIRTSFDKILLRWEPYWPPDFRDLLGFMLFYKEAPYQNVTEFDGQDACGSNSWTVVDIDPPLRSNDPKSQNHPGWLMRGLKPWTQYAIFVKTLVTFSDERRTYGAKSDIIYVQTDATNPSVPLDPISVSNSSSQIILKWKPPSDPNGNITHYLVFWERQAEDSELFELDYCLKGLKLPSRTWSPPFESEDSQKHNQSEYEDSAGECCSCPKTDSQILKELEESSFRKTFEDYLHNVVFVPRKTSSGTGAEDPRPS
Chain of Insulin receptor (Homo sapiens) (P06213 763-1382 limits assumed): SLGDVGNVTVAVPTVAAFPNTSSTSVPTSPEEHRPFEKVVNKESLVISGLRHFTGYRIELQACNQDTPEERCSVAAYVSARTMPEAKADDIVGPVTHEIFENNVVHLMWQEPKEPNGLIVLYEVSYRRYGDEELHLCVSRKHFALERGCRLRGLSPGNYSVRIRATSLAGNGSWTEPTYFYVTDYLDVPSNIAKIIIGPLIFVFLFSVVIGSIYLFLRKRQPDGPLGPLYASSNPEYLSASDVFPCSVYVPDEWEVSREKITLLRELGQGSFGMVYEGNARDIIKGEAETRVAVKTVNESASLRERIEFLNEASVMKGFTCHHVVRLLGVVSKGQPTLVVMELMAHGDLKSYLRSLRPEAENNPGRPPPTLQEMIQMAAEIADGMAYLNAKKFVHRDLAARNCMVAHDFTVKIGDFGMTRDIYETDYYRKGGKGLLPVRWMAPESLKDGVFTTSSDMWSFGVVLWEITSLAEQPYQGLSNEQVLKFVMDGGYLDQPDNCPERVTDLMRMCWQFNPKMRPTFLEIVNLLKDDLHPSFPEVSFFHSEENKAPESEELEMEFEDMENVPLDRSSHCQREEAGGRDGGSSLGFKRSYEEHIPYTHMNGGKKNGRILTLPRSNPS
Chain of Vascular endothelial growth factor receptor 3 (Homo sapiens) (P35916 whole entry): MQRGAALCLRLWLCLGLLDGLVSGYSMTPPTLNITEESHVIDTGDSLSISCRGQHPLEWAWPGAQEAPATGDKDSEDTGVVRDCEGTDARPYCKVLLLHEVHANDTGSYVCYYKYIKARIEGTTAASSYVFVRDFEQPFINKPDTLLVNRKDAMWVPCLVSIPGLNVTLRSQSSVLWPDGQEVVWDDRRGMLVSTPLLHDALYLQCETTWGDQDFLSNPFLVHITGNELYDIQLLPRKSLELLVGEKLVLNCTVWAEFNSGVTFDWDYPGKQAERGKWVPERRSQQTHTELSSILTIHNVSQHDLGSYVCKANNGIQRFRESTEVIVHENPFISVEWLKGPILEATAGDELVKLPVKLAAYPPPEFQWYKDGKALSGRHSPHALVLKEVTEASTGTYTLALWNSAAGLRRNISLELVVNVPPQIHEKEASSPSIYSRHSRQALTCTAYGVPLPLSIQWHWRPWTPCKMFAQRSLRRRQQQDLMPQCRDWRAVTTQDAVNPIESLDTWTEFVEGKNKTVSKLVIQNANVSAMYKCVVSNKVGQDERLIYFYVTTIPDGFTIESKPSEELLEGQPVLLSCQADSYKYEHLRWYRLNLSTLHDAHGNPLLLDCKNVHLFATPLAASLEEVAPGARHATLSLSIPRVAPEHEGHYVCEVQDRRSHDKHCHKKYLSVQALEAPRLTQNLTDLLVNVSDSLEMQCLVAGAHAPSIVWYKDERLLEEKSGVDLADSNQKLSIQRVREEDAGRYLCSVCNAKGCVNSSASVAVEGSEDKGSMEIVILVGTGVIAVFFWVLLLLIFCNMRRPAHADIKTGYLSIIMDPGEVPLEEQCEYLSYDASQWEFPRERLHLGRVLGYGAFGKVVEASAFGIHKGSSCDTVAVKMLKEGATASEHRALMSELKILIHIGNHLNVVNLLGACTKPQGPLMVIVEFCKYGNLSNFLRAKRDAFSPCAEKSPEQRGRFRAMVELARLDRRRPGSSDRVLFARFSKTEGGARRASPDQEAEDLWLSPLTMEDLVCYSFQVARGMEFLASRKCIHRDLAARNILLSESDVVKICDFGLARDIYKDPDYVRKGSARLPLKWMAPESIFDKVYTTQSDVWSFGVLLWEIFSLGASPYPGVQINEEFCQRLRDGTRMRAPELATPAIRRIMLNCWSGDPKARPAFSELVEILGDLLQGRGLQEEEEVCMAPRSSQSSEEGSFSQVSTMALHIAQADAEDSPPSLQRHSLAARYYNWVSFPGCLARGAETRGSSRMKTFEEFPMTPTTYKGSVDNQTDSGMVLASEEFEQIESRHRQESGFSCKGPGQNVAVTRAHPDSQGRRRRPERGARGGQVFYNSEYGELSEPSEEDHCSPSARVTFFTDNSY
Chain of Insulin receptor-related protein (Homo sapiens) (P14616 27-742 limits assumed): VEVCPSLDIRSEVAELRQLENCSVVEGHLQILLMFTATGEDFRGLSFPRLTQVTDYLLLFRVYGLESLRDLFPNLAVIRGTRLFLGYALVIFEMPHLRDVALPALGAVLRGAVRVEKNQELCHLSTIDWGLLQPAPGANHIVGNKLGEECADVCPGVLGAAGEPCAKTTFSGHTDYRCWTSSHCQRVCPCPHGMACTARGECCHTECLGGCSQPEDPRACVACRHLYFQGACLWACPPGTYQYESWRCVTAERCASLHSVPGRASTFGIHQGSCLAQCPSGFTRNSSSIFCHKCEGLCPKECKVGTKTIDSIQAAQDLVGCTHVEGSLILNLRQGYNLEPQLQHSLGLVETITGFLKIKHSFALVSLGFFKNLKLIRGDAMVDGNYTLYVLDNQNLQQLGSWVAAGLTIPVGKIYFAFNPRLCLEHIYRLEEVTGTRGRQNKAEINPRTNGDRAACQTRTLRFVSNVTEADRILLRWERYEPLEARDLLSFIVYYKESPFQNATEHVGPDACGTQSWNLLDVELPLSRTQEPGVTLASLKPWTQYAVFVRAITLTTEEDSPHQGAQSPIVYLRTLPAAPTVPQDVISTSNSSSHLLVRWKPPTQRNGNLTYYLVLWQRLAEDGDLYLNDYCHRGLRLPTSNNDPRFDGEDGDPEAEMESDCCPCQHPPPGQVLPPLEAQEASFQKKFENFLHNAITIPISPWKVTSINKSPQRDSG
Chain of Insulin receptor-related protein (Homo sapiens) (P14616 747-1297 limits assumed): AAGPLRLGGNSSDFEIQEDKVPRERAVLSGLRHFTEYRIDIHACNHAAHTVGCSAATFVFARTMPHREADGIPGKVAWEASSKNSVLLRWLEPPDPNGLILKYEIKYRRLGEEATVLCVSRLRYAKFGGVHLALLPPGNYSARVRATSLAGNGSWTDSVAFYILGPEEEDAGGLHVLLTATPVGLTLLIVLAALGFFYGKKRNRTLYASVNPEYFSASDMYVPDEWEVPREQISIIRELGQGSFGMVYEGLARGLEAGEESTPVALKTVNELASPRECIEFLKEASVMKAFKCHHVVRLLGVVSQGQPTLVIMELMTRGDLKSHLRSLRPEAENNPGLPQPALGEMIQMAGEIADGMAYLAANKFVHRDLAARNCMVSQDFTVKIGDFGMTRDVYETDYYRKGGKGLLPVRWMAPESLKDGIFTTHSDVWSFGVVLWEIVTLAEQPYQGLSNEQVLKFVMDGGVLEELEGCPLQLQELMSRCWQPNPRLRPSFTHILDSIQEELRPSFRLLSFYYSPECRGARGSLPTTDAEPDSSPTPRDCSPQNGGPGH
Chain of Tyrosine-protein kinase HCK (Homo sapiens) (P08631 2-526 limits assumed): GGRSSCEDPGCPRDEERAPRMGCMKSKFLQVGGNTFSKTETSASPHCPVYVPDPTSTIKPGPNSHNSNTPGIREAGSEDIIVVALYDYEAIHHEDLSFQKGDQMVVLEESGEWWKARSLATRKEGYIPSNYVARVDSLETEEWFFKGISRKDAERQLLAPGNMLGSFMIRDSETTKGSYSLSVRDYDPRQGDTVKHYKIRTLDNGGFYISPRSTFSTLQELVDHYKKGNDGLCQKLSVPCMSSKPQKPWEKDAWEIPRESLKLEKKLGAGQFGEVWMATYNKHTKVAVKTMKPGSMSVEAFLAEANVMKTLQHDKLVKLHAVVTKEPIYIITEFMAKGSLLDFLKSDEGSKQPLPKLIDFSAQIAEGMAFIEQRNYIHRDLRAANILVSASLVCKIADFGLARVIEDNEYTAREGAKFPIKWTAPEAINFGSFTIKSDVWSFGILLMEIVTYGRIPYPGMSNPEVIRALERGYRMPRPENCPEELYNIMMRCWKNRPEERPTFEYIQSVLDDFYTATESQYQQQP

Turning to `O=C(Nc1n[nH]c2nc(-c3ccc(O)cc3)c(Br)cc12)C1CC1`, the inhibition stood at 13.2% in assay [1]; 6.21% in [2]; 5.59% in [3]; 10.2% in assay [4]; 27.1% in assay [5]; 18.3% in assay [6]. For the same molecule, the inhibition in assay [7] is 60.9%; in assay [8], 3.87%; in assay [9], 6.92%; in assay [10], 5.98%; in [11], 14.5%; in assay [12], 12.2%. Moreover, the inhibition in [13] was 28.4%; in assay [14], 5.22%; in assay [15] it was 5.83%; in assay [16], 7.55%; in [17] it was 6.22%; in assay [18], 1.99%. The inhibition amounted to 1.59% in assay [19] and 2.89% in assay [20].
As to `O=C(Nc1n[nH]c2nc(-c3ccco3)ccc12)C1CC1`, the inhibition in [1] was -0.33%; in assay [2], 1.81%; in [3], 0.82%; in assay [4], 1.09%; in assay [5], 3.83%; in [6] it was -1.89%. The inhibition was 2.09% in assay [7]; -1.01% in [8]; 2.62% in assay [9]; 1.1% in assay [10]; 1.67% in [11]; 3.22% in assay [12]. Further, the inhibition in assay [13] was 7.96%; in assay [14] it was 1.21%; in assay [15], 2.33%; in assay [16], -3.11%; in [17] it was 0.45%; in assay [18], 1.25%. The inhibition in assay [19] was 0.79%; in assay [20], 1.08%.
For `FC(F)(F)c1cccc(Nc2nccc(-c3cnn4nc(-c5ccccc5)ccc34)n2)c1`, the inhibition was 8.66% in assay [1]; 2.06% in assay [2]; -0.34% in assay [3]; 3.1% in [4]; 26.7% in assay [5]; -0.18% in assay [6]. Moreover, the inhibition in assay [7] is 6.91%; in assay [8], -2.73%; in [9] it was 16.4%; in [10] it was 0.72%; in assay [11], 7.18%; in [12], 1.72%. Further, the inhibition was 6.11% in [13]; -1.86% in assay [14]; -1.43% in assay [15]; -2.61% in assay [16]; 1.45% in assay [17]; 0.93% in assay [18]. Besides, the inhibition in assay [19] was 0.27%; in [20] it was -0.41%.
Regarding `O=C1Nc2ccccc2/C1=C/Nc1ccc(-n2cncn2)cc1`, the inhibition in [1] came to 12.4%; in [2] it was 4.56%; in [3], 2.82%; in [4], 22.4%; in assay [5], 45.8%; in assay [6] it was 16.8%. For the same molecule, the inhibition was determined as 40.2% in assay [7]; 6.47% in [8]; 34.5% in assay [9]; 2.68% in [10]; 7.09% in [11]; 5.82% in [12]. Moreover, the inhibition in assay [13] came to 11.7%; in assay [14], 10.8%; in assay [15], 16.7%; in assay [16], 9.38%; in [17], 14.8%; in assay [18], 2.54%. Further, the inhibition in assay [19] turned out to be 5.98%; in assay [20], 1.26%.
